Measured values: publication PMC7862700, “An all-to-all approach to the identification of sequence-specific readers for epigenetic DNA modifications on cytosine”

Tests used:
Test in all cases: DAPPL (digital affinity profiling via proximity ligation, sequencing); 10 mM Tris-HCl pH 7.5, 50 mM NaCl, 1 mM DTT, 4% glycerol, room temperature, 30 min; GST-TFs on glutathione beads, 16-mer random dsDNA library, 0.1% formaldehyde crosslink after washing; high values mean tight binding
[1] = molecular target: T1, FLI1 (Homo sapiens, UniProt Q01543 1-452); conditions: protein: recombinant; tags: N-terminal GST; dsDNA, one strand shown
T1 sequence: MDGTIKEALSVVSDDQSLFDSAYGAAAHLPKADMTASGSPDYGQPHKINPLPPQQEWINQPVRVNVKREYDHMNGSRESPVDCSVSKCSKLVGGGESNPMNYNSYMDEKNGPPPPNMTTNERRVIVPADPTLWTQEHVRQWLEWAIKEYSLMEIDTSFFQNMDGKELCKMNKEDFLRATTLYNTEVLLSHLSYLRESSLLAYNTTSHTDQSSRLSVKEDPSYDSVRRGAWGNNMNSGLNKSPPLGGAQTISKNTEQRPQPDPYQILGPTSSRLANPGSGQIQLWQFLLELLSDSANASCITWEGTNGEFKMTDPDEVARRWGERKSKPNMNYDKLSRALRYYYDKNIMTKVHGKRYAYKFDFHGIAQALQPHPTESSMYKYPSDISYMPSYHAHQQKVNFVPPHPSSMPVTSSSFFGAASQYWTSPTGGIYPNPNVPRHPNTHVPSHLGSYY
Procedure, shortened: (§1)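 The binding signal reported is, for every hexamer, its read frequency for a factor over its read frequency for the tag-only sample. Reads came from pools of yeast-expressed, GST-fused human transcription factors on glutathione beads, barcoded with DNA and mixed with that sample, which were incubated with 200 nmole of a random double-stranded 16-mer DNA library in Tris/NaCl/DTT/glycerol buffer at room temperature for 30 min. After washing, the pools were crosslinked with 0.1% formaldehyde, proximity-ligated with BsaI/T4 ligase for 1 h at 37 °C, PCR-amplified and sequenced on an Illumina NextSeq500.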

[2] = molecular target: T2, ELK1 (Homo sapiens, UniProt P19419 1-428); conditions: protein: recombinant; tags: N-terminal GST; dsDNA, one strand shown
T2 sequence: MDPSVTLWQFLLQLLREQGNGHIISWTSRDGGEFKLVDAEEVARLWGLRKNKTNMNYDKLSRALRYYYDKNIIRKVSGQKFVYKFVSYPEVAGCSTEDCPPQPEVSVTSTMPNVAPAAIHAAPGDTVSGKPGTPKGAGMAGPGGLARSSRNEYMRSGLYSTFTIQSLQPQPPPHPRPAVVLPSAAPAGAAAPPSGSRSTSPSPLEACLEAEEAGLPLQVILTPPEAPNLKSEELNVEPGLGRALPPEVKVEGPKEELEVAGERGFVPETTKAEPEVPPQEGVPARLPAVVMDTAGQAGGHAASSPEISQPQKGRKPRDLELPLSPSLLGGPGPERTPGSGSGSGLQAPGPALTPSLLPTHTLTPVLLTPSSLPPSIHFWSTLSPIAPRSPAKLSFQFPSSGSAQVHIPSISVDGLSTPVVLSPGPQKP
Procedure, shortened: as §1

[3] = molecular target: T3, GABPA (Homo sapiens, UniProt Q06546 1-454); conditions: protein: recombinant; tags: N-terminal GST; dsDNA, one strand shown
T3 sequence: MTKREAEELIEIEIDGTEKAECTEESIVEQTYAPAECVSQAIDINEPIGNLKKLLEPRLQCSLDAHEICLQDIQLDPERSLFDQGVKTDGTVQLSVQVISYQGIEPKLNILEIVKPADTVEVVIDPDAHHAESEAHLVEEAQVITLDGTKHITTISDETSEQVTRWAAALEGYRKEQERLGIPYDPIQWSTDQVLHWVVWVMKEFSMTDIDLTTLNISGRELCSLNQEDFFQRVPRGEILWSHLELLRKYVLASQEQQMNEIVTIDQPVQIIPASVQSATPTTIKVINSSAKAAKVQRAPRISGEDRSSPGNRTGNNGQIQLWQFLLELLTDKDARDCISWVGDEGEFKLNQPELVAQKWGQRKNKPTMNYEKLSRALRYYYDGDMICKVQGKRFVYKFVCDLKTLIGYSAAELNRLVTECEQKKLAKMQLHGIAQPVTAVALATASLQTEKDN
Procedure, shortened: as §1

[4] = molecular target: ELF1 (Homo sapiens, UniProt P32519 1-619); conditions: protein: recombinant; tags: N-terminal GST; dsDNA, one strand shown
Procedure, shortened: as §1

[5] = molecular target: T4, EHF (Homo sapiens, UniProt Q9NZC4 1-300); conditions: protein: recombinant; tags: N-terminal GST; dsDNA, one strand shown
T4 sequence: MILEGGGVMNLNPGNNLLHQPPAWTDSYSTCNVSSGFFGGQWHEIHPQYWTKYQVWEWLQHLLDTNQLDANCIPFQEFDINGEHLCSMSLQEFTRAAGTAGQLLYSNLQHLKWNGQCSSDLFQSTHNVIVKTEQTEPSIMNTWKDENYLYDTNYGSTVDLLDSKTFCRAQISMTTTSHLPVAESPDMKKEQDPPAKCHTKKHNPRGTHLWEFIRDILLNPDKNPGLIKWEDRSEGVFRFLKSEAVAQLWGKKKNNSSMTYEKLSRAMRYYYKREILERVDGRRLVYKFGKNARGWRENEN
Procedure, shortened: as §1

[6] = molecular target: T5, ELK3 (Homo sapiens, UniProt P41970 1-407); conditions: protein: recombinant; tags: N-terminal GST; dsDNA, one strand shown
T5 sequence: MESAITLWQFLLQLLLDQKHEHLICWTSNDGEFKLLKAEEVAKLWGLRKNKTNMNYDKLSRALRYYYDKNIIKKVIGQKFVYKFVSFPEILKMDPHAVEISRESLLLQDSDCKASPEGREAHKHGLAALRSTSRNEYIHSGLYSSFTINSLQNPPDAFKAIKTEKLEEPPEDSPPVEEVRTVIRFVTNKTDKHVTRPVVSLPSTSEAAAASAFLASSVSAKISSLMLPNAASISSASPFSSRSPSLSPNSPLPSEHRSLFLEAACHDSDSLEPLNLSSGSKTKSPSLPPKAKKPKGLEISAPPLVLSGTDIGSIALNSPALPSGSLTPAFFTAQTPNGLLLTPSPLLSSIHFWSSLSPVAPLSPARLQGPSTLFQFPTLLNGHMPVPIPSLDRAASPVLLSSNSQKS
Procedure, shortened: as §1

[7] = molecular target: T6, FEV (Homo sapiens, UniProt Q99581 1-238); conditions: protein: recombinant; tags: N-terminal GST; dsDNA, one strand shown
T6 sequence: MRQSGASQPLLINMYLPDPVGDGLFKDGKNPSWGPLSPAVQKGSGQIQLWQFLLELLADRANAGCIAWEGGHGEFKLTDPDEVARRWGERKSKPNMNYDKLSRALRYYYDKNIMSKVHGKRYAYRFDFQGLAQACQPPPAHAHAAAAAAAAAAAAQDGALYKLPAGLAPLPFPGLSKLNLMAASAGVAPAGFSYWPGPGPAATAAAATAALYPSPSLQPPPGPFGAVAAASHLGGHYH
Procedure, shortened: as §1

[8] = molecular target: ETV5 (Homo sapiens, UniProt P41161 1-510); conditions: protein: recombinant; tags: N-terminal GST; dsDNA, one strand shown
Procedure, shortened: as §1

[9] = molecular target: HSF1 (Homo sapiens, UniProt Q00613 1-529); conditions: protein: recombinant; tags: N-terminal GST; chain copies: 3; dsDNA, one strand shown
Procedure, shortened: as §1

[10] = molecular target: T7, SPIC (Homo sapiens, UniProt Q8N5J4 1-248); conditions: protein: recombinant; tags: N-terminal GST; dsDNA, one strand shown
T7 sequence: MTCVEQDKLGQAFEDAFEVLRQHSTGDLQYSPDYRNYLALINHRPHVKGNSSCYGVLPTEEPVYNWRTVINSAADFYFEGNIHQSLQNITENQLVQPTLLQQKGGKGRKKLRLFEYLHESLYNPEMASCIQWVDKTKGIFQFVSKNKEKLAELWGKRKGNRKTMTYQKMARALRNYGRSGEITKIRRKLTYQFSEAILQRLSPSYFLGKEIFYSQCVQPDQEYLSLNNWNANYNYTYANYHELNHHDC
Procedure, shortened: as §1

[11] = molecular target: ELF4 (Homo sapiens, UniProt Q99607 1-663); conditions: protein: recombinant; tags: N-terminal GST; dsDNA, one strand shown
Procedure, shortened: as §1

[12] = molecular target: T8, ELK4 (Homo sapiens, UniProt P28324-2 1-405); conditions: protein: recombinant; tags: N-terminal GST; dsDNA, one strand shown
T8 sequence: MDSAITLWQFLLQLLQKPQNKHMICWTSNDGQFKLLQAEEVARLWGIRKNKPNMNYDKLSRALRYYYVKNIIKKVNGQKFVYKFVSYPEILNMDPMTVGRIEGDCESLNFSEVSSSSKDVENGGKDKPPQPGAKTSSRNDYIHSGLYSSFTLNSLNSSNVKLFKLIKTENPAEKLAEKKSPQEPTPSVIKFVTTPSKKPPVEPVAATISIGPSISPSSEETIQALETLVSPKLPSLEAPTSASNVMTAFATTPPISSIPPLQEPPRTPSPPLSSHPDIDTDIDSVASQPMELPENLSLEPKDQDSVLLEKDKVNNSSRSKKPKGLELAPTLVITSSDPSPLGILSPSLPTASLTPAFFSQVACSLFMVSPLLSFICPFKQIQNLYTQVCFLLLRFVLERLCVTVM
Procedure, shortened: as §1

[13] = molecular target: T9, ETV2 (Homo sapiens, UniProt O00321 1-342); conditions: protein: recombinant; tags: N-terminal GST; dsDNA, one strand shown
T9 sequence: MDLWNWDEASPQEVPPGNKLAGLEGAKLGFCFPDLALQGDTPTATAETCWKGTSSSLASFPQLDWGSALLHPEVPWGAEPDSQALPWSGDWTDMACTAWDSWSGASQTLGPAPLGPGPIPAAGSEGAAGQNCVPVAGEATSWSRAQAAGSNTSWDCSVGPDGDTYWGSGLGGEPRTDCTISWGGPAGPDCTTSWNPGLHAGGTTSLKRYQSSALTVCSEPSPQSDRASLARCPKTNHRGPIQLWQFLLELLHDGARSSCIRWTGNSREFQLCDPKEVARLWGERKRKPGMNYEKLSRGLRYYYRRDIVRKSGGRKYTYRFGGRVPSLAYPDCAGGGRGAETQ
Procedure, shortened: as §1

[14] = molecular target: T10, ELF3 (Homo sapiens, UniProt P78545 1-371); conditions: protein: recombinant; tags: N-terminal GST; dsDNA, one strand shown
T10 sequence: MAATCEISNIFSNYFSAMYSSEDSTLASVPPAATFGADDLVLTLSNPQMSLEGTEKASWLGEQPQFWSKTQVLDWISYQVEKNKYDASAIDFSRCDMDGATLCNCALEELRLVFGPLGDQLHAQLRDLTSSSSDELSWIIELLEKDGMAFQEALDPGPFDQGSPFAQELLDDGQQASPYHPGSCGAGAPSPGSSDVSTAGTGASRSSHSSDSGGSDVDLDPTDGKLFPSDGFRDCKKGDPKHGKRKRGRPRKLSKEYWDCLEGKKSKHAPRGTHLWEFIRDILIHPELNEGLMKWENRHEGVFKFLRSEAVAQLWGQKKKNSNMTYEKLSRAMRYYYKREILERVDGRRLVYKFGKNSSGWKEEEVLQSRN
Procedure, shortened: as §1

[15] = molecular target: CRX (Homo sapiens, UniProt O43186 1-299); conditions: protein: recombinant; tags: N-terminal GST; dsDNA, one strand shown
Procedure, shortened: as §1

[16] = molecular target: ETV1 (Homo sapiens, UniProt P50549 1-477); conditions: protein: recombinant; tags: N-terminal GST; dsDNA, one strand shown
Procedure, shortened: as §1

ELF4, sequence (Q99607 whole entry): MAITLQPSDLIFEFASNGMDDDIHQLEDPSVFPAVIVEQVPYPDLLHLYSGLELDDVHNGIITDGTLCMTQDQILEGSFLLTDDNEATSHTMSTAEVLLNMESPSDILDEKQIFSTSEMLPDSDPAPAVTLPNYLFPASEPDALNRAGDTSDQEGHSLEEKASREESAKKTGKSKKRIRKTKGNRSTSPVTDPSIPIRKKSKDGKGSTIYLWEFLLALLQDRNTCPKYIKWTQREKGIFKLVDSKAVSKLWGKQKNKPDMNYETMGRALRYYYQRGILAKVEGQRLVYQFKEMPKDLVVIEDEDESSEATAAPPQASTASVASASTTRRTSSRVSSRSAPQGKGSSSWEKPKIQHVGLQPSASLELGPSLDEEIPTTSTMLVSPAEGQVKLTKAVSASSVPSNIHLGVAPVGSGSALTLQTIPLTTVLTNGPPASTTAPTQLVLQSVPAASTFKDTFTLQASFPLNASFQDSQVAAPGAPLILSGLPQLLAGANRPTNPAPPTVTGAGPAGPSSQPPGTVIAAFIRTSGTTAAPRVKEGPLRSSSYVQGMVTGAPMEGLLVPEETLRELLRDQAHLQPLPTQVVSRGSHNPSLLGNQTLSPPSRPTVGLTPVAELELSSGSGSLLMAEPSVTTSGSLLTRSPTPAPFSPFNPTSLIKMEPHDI
ELF1, sequence (P32519 whole entry): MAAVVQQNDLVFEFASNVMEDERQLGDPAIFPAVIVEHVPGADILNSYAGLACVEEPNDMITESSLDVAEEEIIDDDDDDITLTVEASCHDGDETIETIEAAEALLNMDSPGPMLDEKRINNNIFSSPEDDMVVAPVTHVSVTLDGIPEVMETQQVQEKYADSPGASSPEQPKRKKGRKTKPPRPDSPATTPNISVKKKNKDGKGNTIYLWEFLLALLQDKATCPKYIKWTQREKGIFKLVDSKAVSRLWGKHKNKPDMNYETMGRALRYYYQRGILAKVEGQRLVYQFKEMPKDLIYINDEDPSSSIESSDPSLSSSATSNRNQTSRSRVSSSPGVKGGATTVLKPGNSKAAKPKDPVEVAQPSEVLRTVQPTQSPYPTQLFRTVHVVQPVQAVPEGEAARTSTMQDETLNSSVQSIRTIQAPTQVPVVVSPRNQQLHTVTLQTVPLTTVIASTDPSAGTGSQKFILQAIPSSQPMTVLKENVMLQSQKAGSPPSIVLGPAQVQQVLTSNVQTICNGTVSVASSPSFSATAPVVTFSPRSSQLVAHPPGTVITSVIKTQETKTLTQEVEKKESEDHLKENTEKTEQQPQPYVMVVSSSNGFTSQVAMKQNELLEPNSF
ETV1, sequence (P50549 whole entry): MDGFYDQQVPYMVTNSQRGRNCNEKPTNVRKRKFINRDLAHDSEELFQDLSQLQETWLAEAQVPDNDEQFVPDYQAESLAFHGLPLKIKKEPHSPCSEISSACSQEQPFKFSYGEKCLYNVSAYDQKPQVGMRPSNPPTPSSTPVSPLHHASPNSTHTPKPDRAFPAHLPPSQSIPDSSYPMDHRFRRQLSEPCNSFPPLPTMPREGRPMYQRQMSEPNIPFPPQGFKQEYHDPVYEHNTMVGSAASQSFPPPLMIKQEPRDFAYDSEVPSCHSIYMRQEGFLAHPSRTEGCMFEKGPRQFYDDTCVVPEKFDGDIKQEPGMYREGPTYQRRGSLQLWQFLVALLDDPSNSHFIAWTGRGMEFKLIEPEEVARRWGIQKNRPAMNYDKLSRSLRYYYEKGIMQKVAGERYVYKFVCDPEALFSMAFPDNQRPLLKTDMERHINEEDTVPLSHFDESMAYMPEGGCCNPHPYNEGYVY
CRX, sequence (O43186 whole entry): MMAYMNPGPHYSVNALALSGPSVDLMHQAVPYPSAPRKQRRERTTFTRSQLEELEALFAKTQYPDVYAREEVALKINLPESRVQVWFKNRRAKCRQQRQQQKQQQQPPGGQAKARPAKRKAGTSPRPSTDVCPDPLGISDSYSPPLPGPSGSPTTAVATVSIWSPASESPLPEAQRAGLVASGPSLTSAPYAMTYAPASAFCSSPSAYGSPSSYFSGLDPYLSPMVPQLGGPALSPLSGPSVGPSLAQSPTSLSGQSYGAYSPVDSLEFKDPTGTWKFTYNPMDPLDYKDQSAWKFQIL
HSF1, sequence (Q00613 whole entry): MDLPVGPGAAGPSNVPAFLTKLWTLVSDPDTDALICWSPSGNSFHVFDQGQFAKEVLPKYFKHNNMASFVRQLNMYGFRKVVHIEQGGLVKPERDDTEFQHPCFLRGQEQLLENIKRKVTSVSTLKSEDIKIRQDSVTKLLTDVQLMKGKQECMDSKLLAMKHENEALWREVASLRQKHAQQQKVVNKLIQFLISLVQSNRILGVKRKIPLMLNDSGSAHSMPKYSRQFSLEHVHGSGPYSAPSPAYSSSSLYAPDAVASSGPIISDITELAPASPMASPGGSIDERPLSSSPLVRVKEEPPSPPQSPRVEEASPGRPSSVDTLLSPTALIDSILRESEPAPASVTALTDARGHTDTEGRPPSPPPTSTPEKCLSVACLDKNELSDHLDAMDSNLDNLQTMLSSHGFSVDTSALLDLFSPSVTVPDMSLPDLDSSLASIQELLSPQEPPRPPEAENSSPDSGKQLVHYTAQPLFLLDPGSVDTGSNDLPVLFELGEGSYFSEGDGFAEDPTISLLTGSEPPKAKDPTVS
ETV5, sequence (P41161 whole entry): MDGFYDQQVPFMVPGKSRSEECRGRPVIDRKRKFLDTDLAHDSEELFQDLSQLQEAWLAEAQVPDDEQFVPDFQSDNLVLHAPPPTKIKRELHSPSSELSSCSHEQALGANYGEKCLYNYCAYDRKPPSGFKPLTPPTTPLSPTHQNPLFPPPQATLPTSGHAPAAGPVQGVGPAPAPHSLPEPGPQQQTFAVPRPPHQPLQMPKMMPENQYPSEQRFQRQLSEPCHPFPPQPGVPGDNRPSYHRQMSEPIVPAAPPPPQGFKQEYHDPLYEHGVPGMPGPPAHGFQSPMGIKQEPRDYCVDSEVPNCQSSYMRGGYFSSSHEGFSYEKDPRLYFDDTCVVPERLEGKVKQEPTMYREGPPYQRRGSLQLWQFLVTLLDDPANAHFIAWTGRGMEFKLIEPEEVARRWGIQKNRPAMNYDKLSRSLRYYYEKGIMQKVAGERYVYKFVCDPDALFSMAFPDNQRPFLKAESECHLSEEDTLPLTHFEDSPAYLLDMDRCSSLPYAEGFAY

## TGAGCT
[1]
  binding signal: 1.15 fold enrichment (6-mer frequency, TF over GST control)
[2]
  binding signal: 1.08 fold enrichment (6-mer frequency, TF over GST control)
[3]
  binding signal: 1.05 fold enrichment (6-mer frequency, TF over GST control)
[4]
  binding signal: 1.02 fold enrichment (6-mer frequency, TF over GST control)
[5]
  binding signal: 1.16 fold enrichment (6-mer frequency, TF over GST control)
[6]
  binding signal: 1.05 fold enrichment (6-mer frequency, TF over GST control)
[7]
  binding signal: 1.09 fold enrichment (6-mer frequency, TF over GST control)
[8]
  binding signal: 1.07 fold enrichment (6-mer frequency, TF over GST control)
[9]
  binding signal: 1.06 fold enrichment (6-mer frequency, TF over GST control)
[10]
  binding signal: 1.03 fold enrichment (6-mer frequency, TF over GST control)
[11]
  binding signal: 1.1 fold enrichment (6-mer frequency, TF over GST control)
[12]
  binding signal: 1.17 fold enrichment (6-mer frequency, TF over GST control)
[13]
  binding signal: 1.19 fold enrichment (6-mer frequency, TF over GST control)
[14]
  binding signal: 1.23 fold enrichment (6-mer frequency, TF over GST control)
[15]
  binding signal: 1.35 fold enrichment (6-mer frequency, TF over GST control)
[16]
  binding signal: 1.09 fold enrichment (6-mer frequency, TF over GST control)
